Measurements from PubChem BioAssay (NCI).
About 83,000 compounds went through this panel and 20% of them were active in at least one assay; those are over-represented in the sample as a whole.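 Note: values are percent growth. 100 is the growth of untreated cells, values between 100 and 0 indicate rising inhibition; between -100 and 0 indicates cell death.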 Unmarked numbers belong to inactive results. Active and inactive are the calls of the source. The calls were made as follows: active = growth percent below 10; inactive = the rest.

Key:
Test in all cases: NCI-60 one-dose screen, 48 h (100 = growth as untreated, 0 = no growth, -100 = all killed)
Conditions in all cases: 10 µM unless noted
NCI-H23 lung = tested on: NCI-H23 lung
NCI-H226 lung = tested on: NCI-H226 lung
NCI-H322M lung = tested on: NCI-H322M lung
HOP-62 NSCLC = tested on: HOP-62 NSCLC
NCI-H460 lung = tested on: NCI-H460 lung
HOP-92 NSCLC = tested on: HOP-92 NSCLC
NCI-H522 lung = tested on: NCI-H522 lung
A549/ATCC NSCLC = tested on: A549/ATCC NSCLC
786-0 renal = tested on: 786-0 renal
COLO 205 colon = tested on: COLO 205 colon
DU-145 prostate = tested on: DU-145 prostate
K-562 leukemia = tested on: K-562 leukemia
MALME-3M melanoma = tested on: MALME-3M melanoma
MDA-MB-231 breast = tested on: MDA-MB-231 breast
RXF 393 renal = tested on: RXF 393 renal
SF-268 CNS = tested on: SF-268 CNS
SF-295 CNS = tested on: SF-295 CNS
SF-539 CNS = tested on: SF-539 CNS
UACC-257 melanoma = tested on: UACC-257 melanoma
M14 melanoma = tested on: M14 melanoma

SMILES | growth (NCI-H23 lung) | growth (NCI-H226 lung) | growth (NCI-H322M lung) | growth (HOP-62 NSCLC) | growth (NCI-H460 lung) | growth (HOP-92 NSCLC) | growth (NCI-H522 lung) | growth (A549/ATCC NSCLC) | growth (786-0 renal) | growth (COLO 205 colon) | growth (DU-145 prostate) | growth (K-562 leukemia) | growth (MALME-3M melanoma) | growth (MDA-MB-231 breast) | growth (RXF 393 renal) | growth (SF-268 CNS) | growth (SF-295 CNS) | growth (SF-539 CNS) | growth (UACC-257 melanoma) | growth (M14 melanoma)
Cc1cc(=O)oc2cc(OCCOc3ccc(/C=C/C(=O)Nc4ccccc4N)cc3)ccc12 | 46.5% | 24.8% | 63% | 24.1% | 19.5% | 31% | 3.88% (active) | 30.3% | 23.4% | -24.8% (active) | 35.9% | 21.1% | 48.6% | -16.1% (active) | 31% | 27.9% | 30.6% | 18.9% | 30.3% | 54.2%
CC(=O)OC[C@@]1(C)C2CC[C@]3(C)C(CC=C4C5CC(C)(C)CC[C@]5(C(=O)Nc5ccc(F)cc5)CC[C@]43C)[C@@]2(C)C[C@@H](OC(C)=O)[C@@H]1OC(C)=O (stereo not given in full) | 45.6% | 47.7% | 60.3% | 41.3% | 11.5% | 54.2% | 49.5% | 40.6% | 59% | 43.1% | 47.4% | 22.4% | 58.2% | 65.5% | 87.4% | 57.4% | 23.4% | 40.2% | 26.8% | 48.1%
COc1ccc2[nH]c(O)c(N=NC(=O)COc3ccc(NC(=O)Nc4ccccc4)cc3)c2c1 | 20.2% | 26.7% | 37.2% | -6% (active) | 48.7% | -9.25% (active) | 21.1% | 47.5% | 8.04% (active) | 53.6% | 72.5% | 46.3% | 13.9% | 12.9% | 39% | 41.8% | 41.7% | -22.7% (active) | 63.9% | 41.7%
Cc1cc2nc3c4ccccc4n(CCCN(C)C)c3nc2cc1C | -53.4% (active) | 4.65% (active) | -22.6% (active) | -0.831% (active) | -25.7% (active) | -18.2% (active) | -58.7% (active) | 6.71% (active) | 3.7% (active) | -86.3% (active) | 2.68% (active) | -4.14% (active) | -89.6% (active) | -23.4% (active) | -62.1% (active) | -38.6% (active) | -30.4% (active) | -69.4% (active) | -81.2% (active) | -74.4% (active)
CCN1C(=O)/C(=N\N=C(/C)c2ccc3c(c2)Nc2ccccc2S3)c2cc(Cl)ccc21 | 50.4% | 66.7% | 91.3% | 92.9% | 63.4% | 29.8% | 54% | 49.8% | 75% | 89.8% | 71.8% | 38.2% | 35.9% | 66.8% | 65.9% | 43.8% | 43.2% | 73.3% | 25.7% | 67.5%
COc1ccc2c(c1)C(=N/N=C(\C)c1ccc(OC)c(S(N)(=O)=O)c1)C(=O)N2 | 94.1% | 89.3% | 94% | 89.1% | 101% | 79% | 84% | 94% | 97.9% | 98.7% | 105% | 103% | 93.7% | 75.1% | 80.4% | 97.5% | 86.4% | 86.8% | 96.7% | 92.4%
CCCCNC(=S)Nc1ccc(OCc2nc3ccccc3[nH]2)cc1 | 70% | 102% | 80.7% | 69.5% | 69.7% | 96.2% | 36.2% | 49.7% | 62.3% | 95.6% | 58.9% | 28.6% | 77.5% | 65.2% | 99.5% | 44.2% | 53.7% | 56.2% | 83.5% | 55.1%
CC(C)c1sc(NC(=O)c2cc(NC(=O)c3cc(NC(=O)c4cscn4)cn3C)cn2C)nc1C(=O)NCCCN(C)C | -22.3% (active) | -54% (active) | 19.9% | 16.1% | 89.9% | -22.9% (active) | -74.8% (active) | 105% | 64.8% | -63% (active) | 16.4% | 8.89% (active) | -51.7% (active) | -33.3% (active) | -47.2% (active) | 16.3% | 58.7% | -33.6% (active) | 7.52% (active) | 45%
CC(=O)Nc1ccc(-n2cnc3cc(-c4ccc(O)cc4)ccc32)cc1C(F)(F)F | 21.4% | 44.8% | 41.1% | 34.4% | 9.22% (active) | 44.8% | -33.8% (active) | 19.4% | 20.3% | 43.8% | 23% | 25% | 19.1% | 42.7% | 26% | 21.7% | -13.7% (active) | 24.2% | 39.7% | 30.3%
COc1cc2oc(-c3cccc(C(=O)Nc4ccc(Cl)cc4)c3)cc(=O)c2c(OCCNC(=O)[C@@H](N)CCC(=O)O)c1OC | 88.2% | 86.6% | 79.8% | 81.9% | 63.2% | 63% | 82.8% | 103% | 60.6% | 70.6% | 86.9% | 32.2% | 76.1% | 30.5% | 9.77% (active) | 94.7% | 86.4% | 75.4% | 100% | 16.7%
CC(C)Sc1nc(NCCc2c[nH]c3ccccc23)c(C#N)c(-c2ccccc2)n1 | 17.9% | 33.8% | 85.4% | 31.9% | 6.33% (active) | 4.4% (active) | 25.4% | 39.6% | 1.53% (active) | 11.9% | 42.5% | 8.87% (active) | 55.8% | -17.3% (active) | -27.6% (active) | 45% | -14.3% (active) | 40.8% | 86.4% | 42.7%
CCOC(=O)COc1c(OC)c(OC)cc2oc(-c3cccc(C(=O)Nc4ccc(Cl)cc4)c3)cc(=O)c12 | 62.9% | 76.2% | 108% | 54.9% | 83.5% | 52.6% | 46% | 77% | 49.5% | 39.8% | 64% | 23.2% | 52% | 50.7% | 75.6% | 56.1% | 38.2% | 59.8% | 77.2% | 33.9%
COc1cc2c(c(OC)c1OC)C(=O)CC(c1cccc(NC(=O)c3cc(NC(=O)[C@H](CO)NC(=O)OC(C)(C)C)ccc3Cl)c1)O2 (stereo not given in full) | 37.3% | 33% | 42.5% | 50.3% | 34.3% | 39.7% | 27.6% | 58.2% | 42.8% | 43% | 27.5% | 12.7% | 43.2% | 6.43% (active) | 46.8% | 45.4% | 37% | 37% | 26.9% | 22.5%
C=C1CC[C@@H]2[C@]3(C)COC(c4ccco4)O[C@@H]3CC[C@@]2(C)[C@@H]1C/C=C1/C(=O)OCC1OC(C)=O (stereo not given in full) | 61.6% | 0.912% (active) | 79.5% | 66.5% | 37.6% | 37.9% | -29.9% (active) | 38.7% | 3.41% (active) | 48.6% | 48.8% | 3.97% (active) | -60.3% (active) | 48.8% | 27.5% | 67.8% | 59.5% | -47.3% (active) | 58.7% | 19%
O=C(Nc1cccc(-n2cnc3cc(-c4ccc(O)cc4)ccc32)c1)C1CC1 | 40.1% | 13.8% | 48% | 44.7% | 7.41% (active) | 125% | 5.82% (active) | 27.4% | 25.8% | 34.2% | 28.5% | 12.2% | 46.3% | 32.3% | 14.1% | 34.9% | 6.04% (active) | -6.53% (active) | 73.3% | 40.5%
